Assay results as given in PubChem BioAssay (NCATS).
Records with an inconclusive call do not appear. Calls of active or inactive are those of the source. Calls follow the shape of the dose curve; as a rule, active = well fitted curve in the direction sought with a large enough effect; inconclusive = small, poorly fitted or top-dose-only effect, or another doubt; inactive = no such curve, though single readings can be large; an effect the other way counts as inactive or inconclusive.

Tests used:
[1] = BET inhibitor-based combinations targeting novel dependencies in MECOM-rearranged (r) AML: OCI-AML3 cell line (AID 2202232); settings: Potency: OCI-AML3 viability; also: nearly all actives have a fitted effect of over 35% in size
Procedure, shortened: (§1)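 Here, 11-point titrations of each agent were applied to 500 seeded cells and incubated 48 hr; CellTiter-Glo signal, scaled against DMSO and empty wells, was integrated as AUC, then Z-scored within the individual line.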

[2] = BET inhibitor-based combinations targeting novel dependencies in MECOM-rearranged (r) AML: HNT-34 cell line (AID 2202234); also: nearly all actives have a fitted effect of over 35% in size
Procedure, shortened: (§2)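 Normalized to DMSO and empty-well controls, the luminescence data from CellTiter-Glo after 48 hr drug exposure were fitted across 11 concentrations. Reported metrics are area under the dose-response curve and its Z-transformed form.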

[3] = BET inhibitor-based combinations targeting novel dependencies in MECOM-rearranged (r) AML: UCSD-AML1 cell line (AID 2202235); also: nearly all actives have a fitted effect of over 40% in size
Procedure, shortened: as §2

[4] = BET inhibitor-based combinations targeting novel dependencies in MECOM-rearranged (r) AML: AML-191 cell line (AID 2202236; also: nearly all actives have a fitted effect of over 35% in size)
Procedure, shortened: as §1

[5] = BET inhibitor-based combinations targeting novel dependencies in MECOM-rearranged (r) AML: SET-2 cell line (AID 2202231); settings: SET-2 AML cells viability, CellTiter-Glo luminescence, 48 h; viability: hits give low values, concentration not given here; also: nearly all actives have a fitted effect of over 35% in size;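 as to viability: plate controls were DMSO treated cells for no effect and wells without cells for full effect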
Procedure, shortened: as §1

[6] = BET inhibitor-based combinations targeting novel dependencies in MECOM-rearranged (r) AML: MV-4-11 cell line (AID 2202233); also: nearly all actives have a fitted effect of over 45% in size
Procedure, shortened: as §2

[7] = BET inhibitor-based combinations targeting novel dependencies in MECOM-rearranged (r) AML: AML-194 cell line (AID 2202237; also: nearly all actives have a fitted effect of over 40% in size)
Procedure, shortened: as §1
Potency is read from the fitted curve at half-maximal effect.

CC(N[C@H]1C[C@@H]1c1ccccc1)c1ccc2c(c1)OCCO2 (some centres undefined)
active: Potency [3] 1.05 µM
inactive: Potency [1] | Potency [2]

C[C@]12COC(=O)C[C@@H]1CC[C@@H]1[C@@H]2CC[C@@]2(C)[C@H]1CC[C@]2(C)O
inactive: Potency [2] | Potency [4]

O=P1(NCCCl)OCCCN1CCCl (centres undefined)
inactive: viability [5] 115% | Potency [6] | Potency [2] | Potency [4] | Potency [7]

C[C@@H](C1CC[C@@]2(O)C3=CC(=O)[C@@H]4C[C@@H](O)[C@@H](O)C[C@]4(C)[C@H]3CC[C@]12C)[C@H](O)CCC(C)(C)O (some centres undefined)
inactive: Potency [1] | Potency [6] | Potency [2] | Potency [3] | Potency [7]

CC(C)CC(N(C)C)C1(c2ccc(Cl)cc2)CCC1 (centres undefined)
inactive: viability [5] 99.9% | Potency [6] | Potency [3] | Potency [4] | Potency [7]

CO/C1=C/C(C)=C\[C@@H](C)[C@@H](O)[C@@H](C)C/C(C)=C\C=C/[C@H](OC)[C@@H]([C@@H](C)[C@@H](O)[C@H](C)[C@@]2(O)C[C@@H](O)[C@H](C)[C@@H](C(C)C)O2)OC1=O
active: Potency [1] 0.124 µM

COc1cc2cc(c1Cl)N(C)C(=O)C[C@H](OC(=O)C(C)C)[C@]1(C)O[C@@H]1[C@H](C)[C@@H]1C[C@@](O)(NC(=O)O1)[C@H](OC)/C=C/C=C(\C)C2
inactive: Potency [6] | Potency [2] | Potency [3] | Potency [4]
active: Potency [5] 0.0021 µM

Cn1c(/C=C/CO)c(CO)c2c1C(=O)C=C(N1CC1)C2=O
inactive: Potency [7]

C/C=C(\C)C(=O)N[C@@H](c1ccccc1)[C@@H](O)C(=O)O[C@H]1C[C@@]2(O)[C@@H](OC(=O)c3ccccc3)[C@@H]3[C@]4(OC(C)=O)CO[C@@H]4C[C@H](O)[C@@]3(C)C(=O)[C@H](OC(C)=O)C(=C1C)C2(C)C
active: Potency [1] 0.0132 µM | Potency [3] 0.0166 µM

O=c1cccc2n1CC1CNC[C@H]2C1
inactive: Potency [1] | Potency [2] | Potency [3] | Potency [7]

C[C@H]1[C@H](O)[C@@H](C)/C=C/C=C/CC/C=C/C=C/C=C/C=C/[C@H](O[C@@H]2O[C@H](C)[C@@H](O)[C@H](N)[C@@H]2O)C[C@@H]2O[C@](O)(C[C@@H](O)[C@H](O)CC[C@@H](O)C[C@@H](O)C[C@@H](O)CC(=O)O[C@H]1C)C[C@H](O)[C@H]2C(=O)O
inactive: viability [5] 99% | Potency [6] | Potency [2] | Potency [3] | Potency [4] | Potency [7]

CC(C)[C@H]1C(=O)N[C@H](CO)Cc2c[nH]c3cccc(c23)N1C
active: Potency [6] 1.15 µM | Potency [2] 0.0512 µM

Cc1[nH]ncc1-c1cc2nc([C@@H]3CC4CCN3CC4)[nH]c(=O)c2s1
active: Potency [1] 9.34 µM | Potency [6] 3.32 µM | Potency [2] 9.34 µM

O=C(O)CNC(=O)C1C(=O)N(C2CCCCC2)C(=O)N(C2CCCCC2)C1=O
inactive: Potency [6] | Potency [2] | Potency [3] | Potency [4] | Potency [7]

N[C@@H](Cc1ccc(N(CCCl)CCCl)cc1)C(=O)O
active: Potency [5] 4.68 µM | Potency [2] 3.72 µM | Potency [3] 2.95 µM

CCOP(=O)(OCC)C(C)NC(=O)N(CCCl)N=O (centres undefined)
inactive: Potency [6] | Potency [3] | Potency [4] | Potency [7]

O=C(NCCCNc1nc(Nc2ccc(N3CCOCC3)cc2)ncc1C1CC1)C1CCC1
active: Potency [6] 0.372 µM | Potency [2] 13.2 µM | Potency [3] 9.34 µM

C[C@@H]1CC[C@@]2(OC1)O[C@H]1C[C@H]3[C@@H]4CC=C5C[C@@H](O[C@@H]6O[C@H](CO)[C@@H](O[C@@H]7O[C@@H](C)[C@H](O)[C@@H](O)[C@H]7O)[C@H](O)[C@H]6O[C@@H]6O[C@@H](C)[C@H](O)[C@@H](O)[C@H]6O)CC[C@]5(C)[C@H]4CC[C@]3(C)[C@H]1[C@@H]2C
active: Potency [5] 8.33 µM | Potency [6] 5.9 µM | Potency [2] 5.25 µM | Potency [3] 8.33 µM | Potency [4] 5.25 µM | Potency [7] 8.33 µM

CC(C)(O)/C=C\C(=O)[C@](C)(O)[C@H]1[C@H](O)C[C@]2(C)[C@@H]3CC=C4[C@@H](C=C(O)C(=O)C4(C)C)[C@]3(C)C(=O)C[C@@]12C
active: Potency [1] 0.417 µM | Potency [6] 0.148 µM | Potency [3] 0.148 µM | Potency [4] 0.0934 µM

CN1C(=O)COc2c(C(=O)NC3CN4CCC3CC4)cc(Cl)cc21 (centres undefined)
inactive: Potency [1] | Potency [2] | Potency [4] | Potency [7]

C=C[C@H]1CN2CCC1C[C@@H]2[C@@H](O)c1ccnc2ccccc12 (some centres undefined)
active: Potency [6] 5.9 µM
inactive: viability [5] 98.5% | Potency [2] | Potency [3] | Potency [4] | Potency [7]

COc1cc(C(=O)N2CC[C@@H](O)[C@@H](N)C2)cc2nc(-c3cc4ccccc4n3CC3CC3)n(C)c12
inactive: viability [5] 103% | Potency [2] | Potency [3] | Potency [4]

C[C@@H]1O[C@@H](O[C@@H]2C=C3CC[C@@H]4[C@H](CC[C@]5(C)[C@@H](c6ccc(=O)oc6)CC[C@]45O)[C@@]3(C)CC2)[C@H](O)[C@H](O)[C@H]1O
active: Potency [6] 0.0295 µM | Potency [2] 0.0148 µM | Potency [3] 0.0186 µM | Potency [4] 0.0186 µM | Potency [7] 0.0148 µM

O=C(O)C1=CCCN(CCOC(c2ccc(C(F)(F)F)cc2)c2ccc(C(F)(F)F)cc2)C1
inactive: Potency [4] | Potency [7]

Cn1c(CCCCCCC(=O)NO)nc2cc(N(CCCl)CCCl)ccc21
active: Potency [1] 2.35 µM | Potency [6] 1.48 µM | Potency [4] 2.63 µM | Potency [7] 2.95 µM
